Data published in PubChem BioAssay (NCATS).
Results filed as inconclusive are left out. Active and inactive are the calls of the source. Unless noted, calls come from the whole dose curve; as a rule, active = well fitted curve in either direction with a large enough effect (not every such curve was filed as active); inconclusive = small, poorly fitted or top-dose-only effect, or another doubt; inactive = flat fitted curve, though single readings scatter.

What was measured:
[1] = target: Lysosomal acid glucosylceramidase (Homo sapiens) (UniProt P04062); assay: Glucocerebrosidase-p2 (AID 348; in the data active = potency below about 10 µM; note: potency is the fitted concentration of half-maximal effect); conditions: purified GBA, blue fluorogenic substrate, 40 min
Chain of Lysosomal acid glucosylceramidase (Homo sapiens) (P04062 whole entry, looked up): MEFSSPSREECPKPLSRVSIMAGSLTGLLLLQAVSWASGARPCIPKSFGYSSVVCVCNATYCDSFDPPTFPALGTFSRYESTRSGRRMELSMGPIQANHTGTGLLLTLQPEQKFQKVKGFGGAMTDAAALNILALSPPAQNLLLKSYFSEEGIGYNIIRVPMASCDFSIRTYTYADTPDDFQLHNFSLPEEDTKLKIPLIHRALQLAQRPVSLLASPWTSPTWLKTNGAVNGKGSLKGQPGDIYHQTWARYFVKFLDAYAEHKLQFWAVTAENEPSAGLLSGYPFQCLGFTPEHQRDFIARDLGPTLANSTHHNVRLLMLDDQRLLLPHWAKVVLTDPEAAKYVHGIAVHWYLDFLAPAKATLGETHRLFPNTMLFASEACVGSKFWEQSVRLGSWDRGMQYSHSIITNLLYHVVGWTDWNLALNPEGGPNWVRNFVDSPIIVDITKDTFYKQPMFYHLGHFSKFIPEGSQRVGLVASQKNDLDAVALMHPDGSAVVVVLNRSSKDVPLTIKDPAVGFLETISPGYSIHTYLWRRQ
Outline: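 Compounds titrated from 0.6 nM upwards against 0.2 nM enzyme in pH 5.9 citric acid/KH2PO4, taurocholate, tween-20; blue fluorogenic substrate 80 uM, 40 min room temperature, stopped and read Ex 365/Em 440 for AC50.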

[2] = AP1 Signaling Pathway (AID 357); conditions: ME-180 AP-1-bla reporter, EGF-induced, beta-lactamase ratio, 5 h; at 7.69 µM (top of the series) unless noted;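 note: ME-180 reporter cells stimulated with EGF at its EC50 level; % is set by controls: 0 for no effect and ±100 for the full control effect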
Outline: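 Modulation of EGF-driven AP-1 transcription was assessed with a beta-lactamase reporter in ME-180 cells. Compound and EC50 EGF were co-incubated 5 hours at 37 °C before 2.5-hour CCF4 loading at room temperature and dual-emission reading.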

[3] = target: Cytochrome P450 1A2 (Homo sapiens) (UniProt P05177); assay: p450-cyp1a2 (AID 410; calls by dose curve; note: potency is the fitted concentration of half-maximal effect;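 for activity change, negative = inhibition: -100% = full effect of reference inhibitor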); conditions: recombinant CYP1A2, luciferin-ME demethylation, luminescence; series mostly up to 11.4 µM
Chain of Cytochrome P450 1A2 (Homo sapiens) (P05177 whole entry, looked up): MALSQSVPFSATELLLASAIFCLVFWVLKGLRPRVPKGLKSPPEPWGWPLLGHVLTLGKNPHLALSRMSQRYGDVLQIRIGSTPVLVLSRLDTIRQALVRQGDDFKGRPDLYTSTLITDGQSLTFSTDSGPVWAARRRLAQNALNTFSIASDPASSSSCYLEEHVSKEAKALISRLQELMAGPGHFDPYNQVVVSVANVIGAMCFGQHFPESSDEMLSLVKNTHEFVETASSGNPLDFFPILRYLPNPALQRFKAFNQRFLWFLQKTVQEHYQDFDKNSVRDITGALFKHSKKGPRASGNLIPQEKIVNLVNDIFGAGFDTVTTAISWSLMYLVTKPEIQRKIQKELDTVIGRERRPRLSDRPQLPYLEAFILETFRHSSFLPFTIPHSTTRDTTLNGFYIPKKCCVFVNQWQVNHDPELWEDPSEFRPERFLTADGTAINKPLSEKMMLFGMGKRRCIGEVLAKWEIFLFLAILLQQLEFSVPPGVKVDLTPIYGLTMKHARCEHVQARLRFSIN
Outline: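 Inhibition was calculated relative to 57 uM furafylline (full inhibition). The reaction used human CYP1A2 at 20nM with Luciferin-ME at its Km, 100uM, driven by an NADPH-regenerating system for 60 min at room temperature.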

[4] = NFAT Signaling Pathway (AID 444); conditions: Jurkat NFAT-bla M1, carbachol, beta-lactamase ratio, 5 h; at 7.69 µM (top of the series) unless noted;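 note: carbachol stimulus at about its EC50 of 1 µM final; % is set by controls: 0 for no effect and ±100 for the full control effect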
Outline: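 Read-out: CCF4 FRET ratio (460 nm/530 nm) after 1 h RT dye loading, used for %activity and AC50 from titration series. Cells: Jurkat NFAT-β-lactamase/M1 line, treated with compound plus 1 uM carbachol for 5 h, 37 °C.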

[5] = Stat Signaling Pathway (AID 446); conditions: ME-180 SIE beta-lactamase reporter, IL-6 stimulated, 5 h; at 7.69 µM (top of the series) unless noted;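 note: ME-180 cervical cancer cells given 40 pM IL-6 alongside compound; SIE-controlled beta-lactamase reporter measured as 460/530 nm FRET emission ratio; % is set by controls: 0 for no effect and ±100 for the full control effect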
Outline: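 Screening format detects activators and inhibitors alike: ME-180 SIE-bla cells stimulated at 40 pM IL-6 for 5 hrs with compound, then dual-emission beta-lactamase read at 405 nm excitation.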

[6] = target: Glucocorticoid receptor (Homo sapiens) (UniProt P04150); assay: GR-GFP Redistribution (AID 450;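 active = compounds whose dose series gives a full or clear partial fitted curve of increased nuclear translocation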; note: potency is the fitted concentration of half-maximal effect); conditions: U2OS GR-GFP nuclear translocation, laser cytometry, 2 h
Chain of Glucocorticoid receptor (Homo sapiens) (P04150 whole entry, looked up, the tested form may be a part): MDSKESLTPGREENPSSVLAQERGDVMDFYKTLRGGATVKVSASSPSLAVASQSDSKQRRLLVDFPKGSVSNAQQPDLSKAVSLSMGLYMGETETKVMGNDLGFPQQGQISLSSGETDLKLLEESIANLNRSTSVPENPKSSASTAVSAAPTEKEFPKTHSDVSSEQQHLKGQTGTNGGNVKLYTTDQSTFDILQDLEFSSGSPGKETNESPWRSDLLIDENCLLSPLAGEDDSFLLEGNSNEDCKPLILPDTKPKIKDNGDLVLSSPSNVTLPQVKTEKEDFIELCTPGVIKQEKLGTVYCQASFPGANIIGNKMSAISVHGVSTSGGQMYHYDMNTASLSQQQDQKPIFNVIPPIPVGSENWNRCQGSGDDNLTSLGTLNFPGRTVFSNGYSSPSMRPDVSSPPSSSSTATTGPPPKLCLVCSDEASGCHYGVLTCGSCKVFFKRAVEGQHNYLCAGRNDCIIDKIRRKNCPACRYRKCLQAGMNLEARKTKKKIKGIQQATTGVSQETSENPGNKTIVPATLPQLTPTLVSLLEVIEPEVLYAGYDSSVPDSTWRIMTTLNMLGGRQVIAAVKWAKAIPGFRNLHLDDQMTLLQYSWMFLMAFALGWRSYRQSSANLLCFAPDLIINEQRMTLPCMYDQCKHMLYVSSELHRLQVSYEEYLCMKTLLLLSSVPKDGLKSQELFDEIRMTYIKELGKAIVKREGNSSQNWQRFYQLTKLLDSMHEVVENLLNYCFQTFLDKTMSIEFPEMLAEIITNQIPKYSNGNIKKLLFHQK

[7] = target: Glucocorticoid receptor (Homo sapiens) (UniProt P04150); assay: GR-EFC Redistribution (AID 451; calls by dose curve; note: potency is the fitted concentration of half-maximal effect); conditions: CHO-K1 GR-EFC translocation, beta-gal luminescence, 2 h
Outline: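 Translocation of GR-ED fusion to nuclear EA restores b-gal, read by luminescence after 1 h room-temperature detection. Engineered CHO-K1 biosensor cells, 1,000/well, exposed 2 h at 37 C to titrations up to 46 uM final.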

[8] = target: 3',5'-cyclic-AMP phosphodiesterase 4B (Homo sapiens) (UniProt Q07343); assay: qHTS Assay for Inhibitors of PDE-IV (AID 607; active = well fitted activation curve with a large enough effect in the main read-out, with a control signal flat, not every such curve was filed as active; note: % of control where 0% means no effect); conditions: HEK293 ACTOne CNG channel cells, membrane potential fluorescence; series mostly up to 22.9 µM
Chain of 3',5'-cyclic-AMP phosphodiesterase 4B (Homo sapiens) (Q07343 whole entry, looked up): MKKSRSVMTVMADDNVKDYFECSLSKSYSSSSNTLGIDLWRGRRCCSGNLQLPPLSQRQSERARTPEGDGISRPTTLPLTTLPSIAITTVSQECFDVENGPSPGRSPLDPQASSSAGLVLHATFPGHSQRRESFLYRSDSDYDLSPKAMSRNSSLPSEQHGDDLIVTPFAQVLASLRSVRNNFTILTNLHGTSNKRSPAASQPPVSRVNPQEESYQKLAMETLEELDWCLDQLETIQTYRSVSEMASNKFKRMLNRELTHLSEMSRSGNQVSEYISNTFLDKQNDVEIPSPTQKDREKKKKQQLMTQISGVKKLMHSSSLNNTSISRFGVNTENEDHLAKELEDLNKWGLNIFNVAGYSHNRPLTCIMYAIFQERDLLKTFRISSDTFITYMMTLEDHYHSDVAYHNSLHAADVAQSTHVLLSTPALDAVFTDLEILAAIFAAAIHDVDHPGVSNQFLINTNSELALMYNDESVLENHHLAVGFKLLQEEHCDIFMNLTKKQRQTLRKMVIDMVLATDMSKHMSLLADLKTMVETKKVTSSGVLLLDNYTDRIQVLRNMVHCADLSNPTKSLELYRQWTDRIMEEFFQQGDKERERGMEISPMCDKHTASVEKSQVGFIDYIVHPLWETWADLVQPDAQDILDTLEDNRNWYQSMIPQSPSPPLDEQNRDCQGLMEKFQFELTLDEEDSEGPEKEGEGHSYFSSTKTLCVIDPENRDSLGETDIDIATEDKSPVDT
Outline: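 The readout is membrane depolarisation from a cAMP-sensing CNG channel, detected with a potential dye at ex 535/em 590. Cells were HEK293-derived (endogenous PDE-IV) at 1000 cells/well, titrated up to 22.9 uM final.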

[9] = target: Mitogen-activated protein kinase 10 (Mus musculus) (UniProt Q61831); assay: JNK3 AlphaScreen Assay (AID 530); conditions: JNK3 lysate, c-Jun phosphorylation; series mostly up to 11.4 µM;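 note: kinase came from lysate of stimulated human HepG2 cells; signal reports phosphorylation of biotinylated GST-cJun 1-79 at Ser73 with 10 µM ATP; % is set by controls: 0 for no effect and ±100 for the full control effect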
Outline: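 Room-temperature AlphaScreen kinase assay; pre-activated HepG2 lysate as JNK3 source, biotin-GST-cJun(1-79) substrate, 10 uM ATP, compound 15 min preincubation.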

[10] = target: ATP-dependent 6-phosphofructokinase (Trypanosoma brucei brucei) (UniProt O15648); assay: qHTS Assay to Find Inhibitors of T. brucei phosphofructokinase: hit validation (AID 492961; active = well fitted curve in the direction sought with a large enough effect; an effect the other way counts as inactive or inconclusive); conditions: T. brucei PFK, ADP-Glo luminescence; series mostly up to 51.4 µM
Chain of ATP-dependent 6-phosphofructokinase (Trypanosoma brucei brucei) (O15648 whole entry, looked up): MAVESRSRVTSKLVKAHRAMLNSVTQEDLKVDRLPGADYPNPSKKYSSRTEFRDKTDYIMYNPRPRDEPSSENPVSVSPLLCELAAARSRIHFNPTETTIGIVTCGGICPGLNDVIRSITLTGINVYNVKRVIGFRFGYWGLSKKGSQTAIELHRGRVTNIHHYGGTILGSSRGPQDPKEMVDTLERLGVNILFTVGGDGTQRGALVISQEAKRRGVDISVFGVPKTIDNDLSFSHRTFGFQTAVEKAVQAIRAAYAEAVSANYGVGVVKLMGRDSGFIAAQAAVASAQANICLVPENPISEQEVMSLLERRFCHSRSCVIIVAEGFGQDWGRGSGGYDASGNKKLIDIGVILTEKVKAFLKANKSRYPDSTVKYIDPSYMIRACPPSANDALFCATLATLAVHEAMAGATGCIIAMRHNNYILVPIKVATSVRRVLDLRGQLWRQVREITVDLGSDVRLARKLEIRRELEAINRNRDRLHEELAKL
Outline: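 ADP-Glo luminescence read-out of ADP formed by 1.25 nM PFK from 0.1 mM ATP and 0.5 mM F6P (TEA pH 8.0, 45 min, RT). Compounds titrated; activity normalized to no-enzyme and full-enzyme controls.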

[11] = qHTS profiling for inhibitors of Plasmodium falciparum proliferation (AID 504749; active = well fitted curve in the direction sought with a large enough effect; an effect the other way counts as inactive or inconclusive; note: nearly all actives have a fitted effect of over 60% in size; note: potency is the fitted concentration of half-maximal effect;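 for activity, negative = inhibition: 0% = DMSO vehicle and full inhibition = artemisinin control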); conditions: P. falciparum in erythrocytes, SYBR Green DNA, 72 h, at 28.7 µM (top of the series)
Outline: (§1)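 Three-day growth assay of blood-stage parasites in erythrocytes (0.3% parasitemia, 2.5% hematocrit) at 37 C, 5% CO2, quantified by SYBR Green DNA staining after overnight detergent lysis.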

CP192 = assay: as above; conditions: P. falciparum in erythrocytes, SYBR Green DNA, 72 h; series mostly up to 28.7 µM
Outline: as §1

CP203 = assay: as above; conditions: P. falciparum in erythrocytes, SYBR Green DNA, 72 h; series mostly up to 28.7 µM
Outline: as §1

W2 = assay: as above; conditions: P. falciparum in erythrocytes, SYBR Green DNA, 72 h; series mostly up to 28.7 µM
Outline: as §1

[12] = target: Cytochrome P450 2C19 (Homo sapiens) (UniProt P33261); assay: qHTS Assay for Inhibitors and Substrates of Cytochrome P450 2C19 (AID 899; active = well fitted curve in the direction sought with a large enough effect; an effect the other way counts as inactive or inconclusive; note: % is set by controls: 0 for no effect and ±100 for the full control effect; nearly all actives have a fitted effect of over 60% in size); conditions: recombinant CYP2C19, luciferin-H EGE luminescence; series mostly up to 11.4 µM
Chain of Cytochrome P450 2C19 (Homo sapiens) (P33261 whole entry, looked up): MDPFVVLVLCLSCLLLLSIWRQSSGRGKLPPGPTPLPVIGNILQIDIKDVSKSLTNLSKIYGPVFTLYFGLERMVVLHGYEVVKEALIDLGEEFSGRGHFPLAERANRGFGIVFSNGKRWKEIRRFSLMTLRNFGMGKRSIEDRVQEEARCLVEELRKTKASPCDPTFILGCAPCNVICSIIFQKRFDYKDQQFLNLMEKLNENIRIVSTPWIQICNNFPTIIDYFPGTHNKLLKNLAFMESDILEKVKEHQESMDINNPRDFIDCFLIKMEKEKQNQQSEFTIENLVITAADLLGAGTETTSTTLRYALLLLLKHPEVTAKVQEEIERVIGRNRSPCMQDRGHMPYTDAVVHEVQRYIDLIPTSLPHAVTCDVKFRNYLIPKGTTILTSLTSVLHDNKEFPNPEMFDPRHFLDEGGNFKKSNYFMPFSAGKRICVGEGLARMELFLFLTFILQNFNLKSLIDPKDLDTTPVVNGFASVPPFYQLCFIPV
Outline: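 Luminescence readout of luciferin formed from 10uM Luciferin-H EGE (KM level) by 5 nM CYP2C19 in 50mM KPO4. 60 min NADPH-driven reaction at 37C after 10 min compound preincubation; data scaled to 57uM ketoconazole inhibition.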

[13] = target: Cytochrome P450 3A4 (Homo sapiens) (UniProt P08684); assay: qHTS Assay for Activators of Cytochrome P450 3A4 (AID 885; active = well fitted curve in the direction sought with a large enough effect; an effect the other way counts as inactive or inconclusive; note: nearly all actives have a fitted effect of over 65% in size); conditions: recombinant CYP3A4, Luciferin-PPXE luminescence, 60 min; series mostly up to 11.4 µM
Chain of Cytochrome P450 3A4 (Homo sapiens) (P08684 whole entry, looked up): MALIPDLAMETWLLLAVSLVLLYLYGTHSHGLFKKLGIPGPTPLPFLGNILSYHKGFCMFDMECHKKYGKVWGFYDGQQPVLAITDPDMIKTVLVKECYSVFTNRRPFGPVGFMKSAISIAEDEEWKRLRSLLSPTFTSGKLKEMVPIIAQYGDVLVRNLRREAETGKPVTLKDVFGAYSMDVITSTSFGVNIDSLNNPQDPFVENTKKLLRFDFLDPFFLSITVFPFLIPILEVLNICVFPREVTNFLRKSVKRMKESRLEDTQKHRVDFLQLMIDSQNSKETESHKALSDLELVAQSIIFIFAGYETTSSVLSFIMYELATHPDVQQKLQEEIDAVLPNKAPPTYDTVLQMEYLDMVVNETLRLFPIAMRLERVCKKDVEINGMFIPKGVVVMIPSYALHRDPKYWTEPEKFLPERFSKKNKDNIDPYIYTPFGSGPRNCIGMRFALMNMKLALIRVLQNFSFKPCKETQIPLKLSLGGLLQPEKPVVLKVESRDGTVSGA
Outline: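 Steps: enzyme/substrate mix dispensed; compound added, 10 min RT; NADPH regeneration solution added, 60 min RT; luciferin detection buffer stops reaction; 20 min later luminescence measured.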

[14] = qHTS Assay for Identification of Small Molecule Agonists for Hypoxia Response Element Signaling Pathway (AID 914; active = well fitted activation curve with a large enough effect in the signal ratio, with a control signal flat, not every such curve was filed as active; the % refers to the signal ratio; note: % of control where 0% means no effect); conditions: ME-180 (cervical carcinoma) HRE-bla reporter, beta-lactamase ratio, CoCl2, 17 h; activation: stronger effect = higher value
Outline: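 qHTS titration; ME-180 HRE-bla cells; EC50 CoCl2 co-treatment, 17 h at 37 degrees Celsius; CCF4 dye, ex 405nm, em 460nm and 530nm; %Activity from ratio; AC50.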

[15] = target: Cytochrome P450 2D6 (Homo sapiens) (UniProt P10635); assay: qHTS Assay for Inhibitors and Substrates of Cytochrome P450 2D6 (AID 891; active = well fitted curve in the direction sought with a large enough effect; an effect the other way counts as inactive or inconclusive;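 note: luciferin methyl ether substrate demethylated by CYP2D6 with NADPH regeneration; % is set by controls: 0 for no effect and ±100 for the full control effect; nearly all actives have a fitted effect of over 60% in size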); conditions: recombinant CYP2D6, luciferin-ME EGE luminescence; series mostly up to 11.4 µM
Chain of Cytochrome P450 2D6 (Homo sapiens) (P10635 whole entry, looked up): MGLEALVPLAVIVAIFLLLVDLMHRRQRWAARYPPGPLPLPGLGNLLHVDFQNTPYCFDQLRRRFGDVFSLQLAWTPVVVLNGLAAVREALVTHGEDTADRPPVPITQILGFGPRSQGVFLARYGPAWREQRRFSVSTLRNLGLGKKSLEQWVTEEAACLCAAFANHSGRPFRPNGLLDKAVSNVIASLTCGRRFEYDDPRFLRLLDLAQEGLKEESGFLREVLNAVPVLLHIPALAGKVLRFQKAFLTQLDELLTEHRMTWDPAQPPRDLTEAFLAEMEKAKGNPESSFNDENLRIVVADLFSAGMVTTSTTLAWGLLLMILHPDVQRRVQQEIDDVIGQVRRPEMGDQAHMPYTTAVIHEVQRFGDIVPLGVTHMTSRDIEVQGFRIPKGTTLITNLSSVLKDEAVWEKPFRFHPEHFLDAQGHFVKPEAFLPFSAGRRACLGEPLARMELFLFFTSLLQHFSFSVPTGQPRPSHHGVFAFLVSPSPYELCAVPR
Outline: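 Human CYP2D6 (5 nM) with 30 uM Luciferin-ME EGE (at Km) in 100 mM KPO4, compound preincubated 10 min, then NADPH regeneration system for 60 min at room temperature. Luciferin read by luminescence; normalized to 1.43 uM quinidine.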

[16] = target: Cytochrome P450 3A4 (Homo sapiens) (UniProt P08684); assay: qHTS Assay for Inhibitors and Substrates of Cytochrome P450 3A4 (AID 884; active = well fitted curve in the direction sought with a large enough effect; an effect the other way counts as inactive or inconclusive; note: potency is the fitted concentration of half-maximal effect; nearly all actives have a fitted effect of over 50% in size); conditions: recombinant CYP3A4, Luciferin-PPXE luminescence; series mostly up to 57.1 µM
Outline: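 20 nM human CYP3A4 with 25 uM Luciferin-PPXE (at KM) in 200 mM KPO4, preincubated 10 min with compound; NADPH regeneration started a 60 min RT reaction. Luciferin detected by luminescence, normalized to 57 uM ketoconazole as full inhibition.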

O=S(=O)(O)c1cc(N=Nc2cccc3ccccc23)c(O)c2ncccc12
active: Potency [3] 0.631 µM
inactive: Potency [1] > 11.4 µM | activity change, negative = inhibition [2] -3.71% | activity change, negative = inhibition [4] 8.38% | activity, negative = inhibition [5] 0.477% | Potency [6] > 46 µM | Potency [7] > 9.22 µM | Potency [8]

O=C(O)[C@@H](O)[C@@H](O)[C@H](O)[C@H](O)CO
inactive: Potency [1] > 11.4 µM | activity change, negative = inhibition [2] -1.8% | activity change, negative = inhibition [3] -5.5% [at 2.29 µM] | activity change, negative = inhibition [4] 5.42% | activity, negative = inhibition [5] -3.53% | Potency [9] | Potency [8] | outcome [10] | activity, negative = inhibition ([11]; parasite line B) -24% | Potency (CP192) | Potency (CP203)
active: Potency (W2) 4.78 µM

COC(=O)N1CCC2(CCCN(Cc3cc(C(F)(F)F)cc(C(F)(F)F)c3)C2)CC1
inactive: Potency [1] > 11.4 µM | activity change, negative = inhibition [2] 12% | Potency [3] | activity change, negative = inhibition [4] 0.959% | activity, negative = inhibition [5] -1.27% | Potency [7] > 46 µM | Potency [9] | Potency [8]

C[C@H]1C[C@H]2[C@H]3CCC4=CC(=O)C=C[C@@]4(C)[C@]3(F)[C@H](O)C[C@]2(C)[C@@]1(O)C(=O)COP(=O)(O)O
inactive: Potency [1] > 11.4 µM | activity change, negative = inhibition [2] -4.3% | Potency [3] | activity change, negative = inhibition [4] 15.9% | activity, negative = inhibition [5] -7.89% | Potency [9] | Potency [8]

C[C@H]1CN(CCO)CCN1c1ccccc1
inactive: Potency [1] > 11.4 µM | activity change, negative = inhibition [2] 11.5% | Potency [3] | activity change, negative = inhibition [4] -5.83% | activity, negative = inhibition [5] 7.5% | Potency [7] > 9.22 µM | Potency [9] | Potency [8]

O=C1O[C@@H]([C@H](O)[C@H](O)[C@H](O)CO)[C@@H](O)[C@@H]1O
inactive: Potency [1] > 11.4 µM | activity change, negative = inhibition [2] 21.3% | Potency [3] | activity change, negative = inhibition [4] 6.28% | activity, negative = inhibition [5] -13.5% | Potency [6] > 46 µM | Potency [9] | Potency [8] | Potency [12]

C[C@]12CC[C@H]3c4ccc(O)cc4CC[C@@H]3[C@H]1CC[C@@H]2OP(=O)(O)O
inactive: Potency [1] > 11.4 µM | activity change, negative = inhibition [2] -3.92% | activity change, negative = inhibition [3] -11.2% [at 2.29 µM] | activity change, negative = inhibition [4] 9.37% | activity, negative = inhibition [5] 2.17% | Potency [9] | Potency [8] | outcome [10] | activity, negative = inhibition ([11]; parasite line A) 12.7% | activity, negative = inhibition ([11]; parasite line B) 13.6% | Potency (CP192) | Potency (CP203) | Potency (W2)

C[C@@]12CC(=O)[C@@H]3[C@@H](CCC4=CC(=O)CC[C@]43C)[C@@H]1CC=C2CC(=O)O
inactive: Potency [1] > 11.4 µM | activity change, negative = inhibition [2] -4.3% | Potency [3] | activity change, negative = inhibition [4] 23.5% | activity, negative = inhibition [5] 2.31% | Potency [7] > 9.22 µM | Potency [9] | Potency [8]

C[C@@]12CCC(=O)C=C1CC[C@H]1[C@@H]2[C@@H](O)C[C@]2(C)[C@@H]1CC[C@@]2(O)C(=O)CO
inactive: Potency [1] > 11.4 µM | activity change, negative = inhibition [2] -10.2% | Potency [3] | activity change, negative = inhibition [4] 14% | activity, negative = inhibition [5] 4.86% | Potency [9]

Cc1ccc(S(=O)(=O)N[C@H](C(=O)O)C(C)C)cc1
inactive: Potency [1] > 11.4 µM | activity change, negative = inhibition [2] 9.07% | Potency [3] | activity change, negative = inhibition [4] -0.0198% | activity, negative = inhibition [5] -0.976% | Potency [7] > 9.22 µM | Potency [8]

COc1ccc(C(=O)N2CCC3(CCCN(C(=O)Nc4cccc(F)c4)C3)CC2)cc1
active: Potency [3] 20 µM
inactive: Potency [1] > 11.4 µM | activity change, negative = inhibition [2] -10.3% | activity change, negative = inhibition [4] 5.86% | activity, negative = inhibition [5] -13.8% | Potency [7] > 46 µM | Potency [9] | Potency [13] | activation [14] -19.5%

O=C(O)CC1(C(=O)O)CCCCC1
inactive: Potency [1] > 11.4 µM | activity change, negative = inhibition [2] -1.19% | activity change, negative = inhibition [3] 5.1% [at 2.29 µM] | activity change, negative = inhibition [4] 7.95% | activity, negative = inhibition [5] 1.85% | Potency [7] > 9.22 µM | Potency [9] | Potency [8] | Potency [15] | Potency [12]

Cc1ccc2c(c1)N[C@H](c1ccc(C(=O)O)cc1)c1cccn1-2
active: Potency [3] 0.794 µM | Potency [16] 0.0501 µM
inactive: Potency [1] > 11.4 µM | activity change, negative = inhibition [2] -23.5% | activity change, negative = inhibition [4] -7.71% | activity, negative = inhibition [5] -5.32% | Potency [6] > 46 µM | Potency [9] | Potency [8] | Potency [13] | activation [14] -21.9%

Nc1cccc(OCc2nc(N)nc(N)c2-c2ccc(Cl)cc2)c1
inactive: Potency [1] > 11.4 µM | activity change, negative = inhibition [2] 6.37% | activity change, negative = inhibition [4] -4.61% | activity, negative = inhibition [5] 6.21% | Potency [6] > 46 µM | Potency [9] | Potency [8] | Potency [13]
active: Potency [3] 0.158 µM | Potency [16] 1.58 µM

CCCCNc1nc(SC)nc2nc[nH]c12
inactive: Potency [1] > 11.4 µM | activity change, negative = inhibition [2] 1.1% | activity change, negative = inhibition [4] 9.44% | activity, negative = inhibition [5] -3.88% | Potency [6] > 46 µM | Potency [9] | Potency [8] | Potency [13]
active: Potency [3] 0.316 µM

O=S(=O)(c1ccccc1)N1CCC[C@@]2(CCN(Cc3ccccc3)C2)C1
inactive: Potency [1] > 11.4 µM | activity change, negative = inhibition [2] 6.44% | activity change, negative = inhibition [4] -28.9% | activity, negative = inhibition [5] -5.04% | Potency [7] > 46 µM | Potency [9] | Potency [8] | Potency [13]
active: Potency [3] 20 µM
